# Screening results (PubChem BioAssay)
# An excerpt weighted towards active compounds, which were near 10% of everything screened.
# G9a inh: qHTS Assay for Inhibitors of Histone Lysine Methyltransferase G9a | Histone-lysine N-methyltransferase EHMT2 (Homo sapiens), Q96KQ7 | G9a H3K9 monomethylation, AlphaScreen, 2 h | Potency, µM (titrated, usually from 102 µM), for inactives: at the highest dose activity, negative = inhibition, usual class: inhibitors | 350,000 tested, 8.8% active; also: % is scaled to controls: 0 for no effect and ±100 for the full control effect; nearly all actives have a fitted effect of over 75% in size
#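 AlphaScreen detection with an anti-monomethyl H3K9 antibody quantified product after a 2 h room-temperature reaction containing 500 nM biotinylated H3K9 peptide, 20 µM SAM and 20 nM enzyme, which had been preincubated 15 min with compound.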
# BAZ2B block: qHTS Assay for Inhibitors of BAZ2B | Bromodomain adjacent to zinc finger domain protein 2B (Homo sapiens), Q9UIF8 | AlphaScreen BAZ2B-H3K14Ac peptide displacement | Potency, µM (top dose mostly 114 µM), inactives show at the highest dose activity change, negative = inhibition, actives largely listed as inhibitors | 360,000 tested, 4.4% active | AID 504333, 2011; also: % is scaled to controls: 0 for no effect and ±100 for the full control effect; nearly all actives have a fitted effect of over 60% in size
#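 Protein-peptide AlphaScreen: BAZ2B 50 nM, b-H3K14Ac 50 nM, 1x PBS pH 7.4 + 0.01% Tween-20. Preincubation 30 min RT; cpd 30 min RT (top 110 uM); beads 20 min RT, light-protected.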
# GLS inh: qHTS for Inhibitors of Glutaminase (GLS) | Glutaminase kidney isoform, mitochondrial (Homo sapiens), O94925 | GLS enzymatic activity, qHTS titration | Potency, µM (series often up to 45.5 µM), inactives show at the top dose activity change, negative = inhibition, most hits filed as inhibitors | 410,000 tested, 0.21% active | AID 624170, 2012; also: % is scaled to controls: 0 for no effect and ±100 for the full control effect
#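 Read-out is an Amplex red fluorescence increase coupled through glutamate oxidase and HRP, measured before and after 30 min room-temperature incubation. hKGA is in 45 mM KH2PO4 (pH 8.2) with 0.02% Tween-20; glutamine added as 1mM solution.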
# L3MBTL1 inh: qHTS Assay for the Inhibitors of L3MBTL1 | Lethal(3)malignant brain tumor-like protein 1 (Homo sapiens), Q9Y468 | Potency, µM (top dose mostly 57.1 µM), inactives show top-dose activity, negative = inhibition, hits mostly inhibitors | 230,000 tested, 0.66% active | AlphaScreen L3MBTL1–H3K9me1 peptide binding | AID 485360, 2010; also: % is scaled to controls: 0 for no effect and ±100 for the full control effect; nearly all actives have a fitted effect of over 60% in size
# Target sequence (Q9Y468 whole entry, looked up): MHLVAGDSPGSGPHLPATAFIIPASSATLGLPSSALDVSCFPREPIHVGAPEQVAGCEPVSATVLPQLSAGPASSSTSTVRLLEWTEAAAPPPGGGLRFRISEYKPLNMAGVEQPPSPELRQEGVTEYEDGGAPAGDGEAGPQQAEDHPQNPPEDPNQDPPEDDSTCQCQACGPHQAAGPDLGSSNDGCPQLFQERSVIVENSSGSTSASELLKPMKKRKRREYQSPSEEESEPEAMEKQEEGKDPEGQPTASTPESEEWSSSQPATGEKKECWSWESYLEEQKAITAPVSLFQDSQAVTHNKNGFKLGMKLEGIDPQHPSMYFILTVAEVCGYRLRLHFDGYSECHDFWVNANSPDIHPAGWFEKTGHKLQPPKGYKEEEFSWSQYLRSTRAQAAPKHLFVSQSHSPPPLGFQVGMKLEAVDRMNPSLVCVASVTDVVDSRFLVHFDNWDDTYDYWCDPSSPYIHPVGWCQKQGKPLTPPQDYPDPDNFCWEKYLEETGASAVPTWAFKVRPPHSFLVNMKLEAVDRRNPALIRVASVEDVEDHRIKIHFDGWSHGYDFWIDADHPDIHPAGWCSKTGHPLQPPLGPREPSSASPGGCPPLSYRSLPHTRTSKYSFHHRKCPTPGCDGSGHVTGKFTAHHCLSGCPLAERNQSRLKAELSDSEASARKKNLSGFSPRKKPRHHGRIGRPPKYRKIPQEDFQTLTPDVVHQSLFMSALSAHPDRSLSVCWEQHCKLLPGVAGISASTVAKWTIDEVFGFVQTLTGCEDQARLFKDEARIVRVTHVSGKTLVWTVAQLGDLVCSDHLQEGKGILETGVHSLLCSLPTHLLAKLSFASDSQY
#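 Read-out is AlphaScreen signal from streptavidin donor and nickel chelate acceptor beads (10 ug/mL final each) bridging L3MBTL1 (50 nM) and biotinylated K9-monomethylated H3(1-15) peptide (75 nM), after 30 min compound exposure at room temperature.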
# JMJD2A Tudor inh: qHTS Assay for Inhibitors of JMJD2A-Tudor Domain; Potency, µM (top dose mostly 114 µM), for the others: top-dose activity change, negative = inhibition, hits mostly inhibitors; Lysine-specific demethylase 4A (Homo sapiens), O75164; AID 504339, 2011; 390,000 tested, 4.4% active; AlphaScreen JMJD2A-Tudor / H3K4me3 peptide binding; also: % is scaled to controls: 0 for no effect and ±100 for the full control effect; nearly all actives have a fitted effect of over 50% in size
# HP1b binding inh: HTS for Inhibitors of HP1-beta Chromodomain Interactions with Methylated Histone Tails. 390,000 tested, 0.56% active. AlphaScreen HP1-beta / biotin-H3K9me3 peptide binding. Potency, µM (titrated, usually from 114 µM), inactives show at the highest dose activity change, negative = inhibition, most hits filed as inhibitors; also: nearly all actives have a fitted effect of over 70% in size
#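 Compound inhibition of the preformed complex between 50 nM HP1-beta and 50 nM biotinylated H3K9me3 peptide was read by AlphaScreen. Buffer was PBS pH 7.4 with 0.01% Tween-20. Incubations ran 30 min at room temperature, with 10 ug/mL donor/acceptor beads.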
# Starred values were filed as active, the others as inactive; ? = inconclusive; nt = no result given; [ ] = another dose, or the depositor's remark. Calls follow the shape of the dose curve; as a rule, active = well fitted curve in the direction sought with a large enough effect; inconclusive = small, poorly fitted or top-dose-only effect, or another doubt; inactive = no such curve, though single readings can be large; an effect the other way counts as inactive or inconclusive. Potency is read from the fitted curve at half-maximal effect.
SMILES,G9a inh,BAZ2B block,GLS inh,L3MBTL1 inh,JMJD2A Tudor inh,HP1b binding inh
Cc1ccc(N2C(=O)c3ccccc3C2Nc2ccccc2F)nc1 (stereo not given),50µM*,-1%,-3%,nt,-9%,59%
O=C(Nc1nc(-c2ccccn2)cs1)C1CCCC1,?,50µM*,12%,?,?,-17%
COc1ccccc1-c1c(C)nn2c(-c3ccccc3)cc(-c3ccccc3)nc12,6%[59 µM],2%,0%,nt,3%,40%
O=C(Nc1cc(S(=O)(=O)Nc2ccc(Cl)cc2)ccc1N1CCCCC1)c1ccc(F)cc1Cl,10µM*,-32%,-3%,-6%,-22%,?
COC(=O)CCN(Cc1ccco1)S(=O)(=O)c1ccc(F)cc1Br,nt,nt,nt,nt,-23%,10%
Cn1nnnc1Sc1ncnc2scc(-c3cccc(N)c3)c12,nt,nt,nt,nt,-32%,nt
CCCNC(=O)CSc1nc2ccccc2nc1Cc1ccc(Cl)cc1,12%[59 µM],-1%,-3%,nt,-11%,18%[57 µM]
Cc1cc(C)c(NC(=O)Cn2c(=O)n(CC3CCCO3)c(=O)c3ccccc32)c(C)c1 (stereo not given),3%[59 µM],-1%,2%,nt,-10%,21%
COc1cccc(-c2nc(CS(=O)CC(=O)NCc3ccccc3Cl)c(C)o2)c1 (stereo not given),35µM*,-37%,0%,nt,-18%,19%
COc1cc(NC(=O)CC2C(=O)N(c3cccc(C)c3)C(=O)N2Cc2ccco2)cc(OC)c1 (stereo not given),?,?,-13%,nt,-32%,22%
Cc1ccc2c(c1)sc1nc(-c3cc4ccccc4oc3=O)cn12,?,4%,2%,nt,-11%,25%
CCN(CC)c1ccc(/C=N/NC(=O)Cc2nnc(NC(=O)Nc3ccccc3)s2)cc1,?,-10%,0%,-14%,-32%,-8%[57 µM]
COC(=O)C1=C(NC(=O)c2ccccc2C)CCS1,-34%,-4%,-7%,2%,79µM*,2%
CCOc1ccc(-c2nnc(SCC(=O)NCc3ccc(Cl)cc3)o2)cc1,-8%[59 µM],?,-12%,nt,-11%,34%
COC(=O)c1cc2c(cc1[N+](=O)[O-])OCO2,-13%,-16%,5%,nt,-3%,41%
CN(C)CCC(=O)c1ccc2c(c1)OCO2,1.8µM*,-30%,8%,3%,?,4%
O=C(CCC1CCCC1)N1CCC(N2CCN(c3ccccc3)CC2)CC1,?,32µM*,23%,nt,1.4µM*,?
C=CCc1ccc(OCCCOc2ccc(C)cc2OC)c(OC)c1,-1%,59%,1%,nt,-6%[11.4 µM],41%
COc1ccc(Cc2c(O)nc(SCC(=O)NC34CC5CC(CC(C5)C3)C4)[nH]c2=O)cc1,45µM*,?,3%,8%,-17%,30%
C#CCOCCOCCOCCNc1nc(N2CCN(C(=O)C([C@@H](C)CC)n3cc(C(N)CO)nn3)CC2)nc(N2CCN(C(=O)[C@H](CCC(=O)O)n3cc(C(N)[C@H](C)CC)nn3)CC2)n1 (stereo not given in full),?,35µM*,nt,nt,nt,nt
O=C(c1ccccc1-c1ncc[nH]1)N1CCc2c([nH]c3ccccc23)C1c1ccccn1 (stereo not given),nt,28µM*,13%,0%,?,-25%
COc1ccc(C(=O)Nc2ccc(NC(=O)c3cc(OC)c(OC)c(OC)c3)cn2)cc1,40µM*,?,-1%,nt,-8%,21%
C#CCOCCOCCOCCNc1nc(N2CCN(C(=O)[C@H](CCC(=O)O)n3cc(C(N)CO)nn3)CC2)nc(N2CCN(C(=O)[C@H](CCC(=O)O)n3cc(C(N)[C@H](C)CC)nn3)CC2)n1 (stereo not given in full),-128%[59 µM],35µM*,-2%,-17%,35µM*,33%
